From PubChem BioAssay
AmpC no deterg: AmpC beta-lactamase inhibition without detergent; AmpC nitrocefin hydrolysis, absorbance 480 nm, 0.0001% Triton; 330,000 tested, 0.52% active; Potency, µM (highest dose often 57.1 µM), for the others: at the top dose activity change, negative = inhibition, actives largely listed as inhibitors; P00811; AID 485341;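 further: potency means the concentration at half of the fitted maximal effect; plate controls were no compound for no effect and no enzyme for full effect; nearly all actives have a fitted effect of over 20% in size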
Target sequence (P00811 whole entry, looked up): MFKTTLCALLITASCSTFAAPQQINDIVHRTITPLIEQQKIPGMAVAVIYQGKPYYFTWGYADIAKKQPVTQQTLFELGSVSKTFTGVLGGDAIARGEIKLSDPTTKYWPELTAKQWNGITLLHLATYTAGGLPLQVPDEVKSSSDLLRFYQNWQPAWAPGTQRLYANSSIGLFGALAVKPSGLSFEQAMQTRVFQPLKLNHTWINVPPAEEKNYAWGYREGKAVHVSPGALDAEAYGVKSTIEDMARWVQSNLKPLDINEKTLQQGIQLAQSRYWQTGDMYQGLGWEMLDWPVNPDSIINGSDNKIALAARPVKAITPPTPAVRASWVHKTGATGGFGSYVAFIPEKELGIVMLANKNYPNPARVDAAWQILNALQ
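20 mM phosphate pH 7.0 + 0.01% (detergent screen) or 0.0001% Triton X-100; 5.3 nM AmpC reagent; cpd preinc 15 min RT; nitrocefin (800 uM stock) to start; A480 q20 s × 4 min; Activity was normalised to no-enzyme and no-compound control wells.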
CHX counter: counter-screen hit for Shiga toxin inhibitors, cycloheximide; 300,000 tested, 12% active; max response, %; AID 2314; cell reporter, cycloheximide protein synthesis inhibition counterscreen; in the data active means max response mostly above about 13%, no sharp cut-off; inactive means mostly below about 14%; further: read at 38.3 µM for the half of the compounds with a filed dose; 0% is about no effect
AmpC detergent: inhibitors of E. coli AmpC beta-lactamase with detergent | P00811 | AmpC hydrolysis of nitrocefin, absorbance 480 nm, 0.01% Triton | Potency, µM (titrated, usually from 114 µM), for inactives: top-dose activity change, negative = inhibition, actives largely listed as inhibitors | 370,000 tested, 0.041% active | AID 485294;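 further: potency means the concentration at half of the fitted maximal effect; 0% = no-compound wells and -100% = no-enzyme wells; nearly all actives have a fitted effect of over 25% in size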
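AmpC (5.3 nM in the dispensed reagent) in 20 mM phosphate pH 7.0 with 0.01% (detergent screen) or 0.0001% Triton X-100 was preincubated with compounds for 15 min at room temperature. Nitrocefin was then added from an 800 uM solution, and hydrolysis was followed at 480 nm.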
NS1 inh: inhibitors of influenza NS1 protein function | 270,000 tested, 0.4% active | Potency, µM (highest dose often 46.1 µM), for inactives: at the top dose activity, positive = more growth | AID 2326; calls by dose curve; further: potency means the concentration at half of the fitted maximal effect; actives are rising curves; nearly all actives have a fitted effect of over 50% in size
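Recovery from NS1-induced slow growth read by OD600 in budding yeast switched to galactose assay medium (pH 6.0, -URA) at 1:100 dilution. Compound 23 nl per well; the matching strain lacking NS1 serves as control.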
Shiga toxin inh: Shiga toxin inhibition; Vero cells, Shiga toxin protein synthesis inhibition reporter; 290,000 tested, 9.2% active; inhibition, % at 38.7 µM; AID 2315; in the data active means inhibition mostly above about 28%, no sharp cut-off; inactive means mostly below about 43%; further: 0% is about no effect
Starred values were filed as active, the others as inactive; ? = inconclusive; · = no result given; + = active, no number; [ ] = remark or other dose. The entries come from a sample that favours hits as a whole. Unless noted, the call rests on the fitted dose curve; in most records, active means well fitted curve in the direction sought with a large enough effect; inconclusive means small, poorly fitted or top-dose-only effect, or another doubt; inactive means no such curve, though single readings can be large; an effect the other way counts as inactive or inconclusive.

SMILES	AmpC no deterg	CHX counter	AmpC detergent	NS1 inh	Shiga toxin inh
COCCn1c(SCC(=O)c2ccc(C)cc2)nc2cc(C(=O)NC3CCCC3)ccc2c1=O	·	·	4%	·	·
Cc1ccc(NC(=O)c2oc3ccccc3c2NC(=O)c2ccc(F)c(F)c2)cc1	·	·	4%	·	·
O=C(CSc1nnc(-c2cccc(F)c2)o1)N1CCCC1	-8%	23*	-4%	-3%	36
CC(C)(C)S(=O)(=O)c1cnc(-c2ccccn2)nc1N	-5%	8	-7%	6%	25
c1ccc(N2CCN(c3nc4cc5c(cc4s3)OCO5)CC2)cc1	-22%	53*	-7%	8%	33*
Cc1ccc(S(=O)(=O)N2CCOCC2)cc1C(=O)Nc1cccc(S(=O)(=O)N2CCCC2)c1	12%	-3	0%	-5%	2
C/C(=N/O)[C@@H]1C[C@H](CC(=O)O)C1(C)C	·	·	·	0%	·
COc1ccc(CCNC(=S)Nc2ccccc2C)cc1	-22%	-3	-5%	-8%	-20
CCOC(=O)c1oc2nc3c(cc2c1N)CCCC3	-2%	50*	-6%	-11%	77*
FC(F)Sc1ccc(NC(=S)NCC2CCCCC2)cc1	-53%	14	?	-235%	92
COc1ccc(/C=N/Nc2cc(N(C)C)nc(N(C)C)n2)cc1	-15%	3	-8%	-19%	-10
CSc1ccccc1OCc1cc(C(=O)N(Cc2nccn2C)C(C)C)no1	69%	29*	3%	7%	37
c1ccn(-c2ccc(N3CCOCC3)cc2)c1	6%	38*	1%	-32%	49*
CNC(=S)N(C1=NCC(c2ccc([N+](=O)[O-])cc2)S1)c1ccccc1 (stereo unspecified)	-41%	39*	1%	-2%	56*
CN1C(=O)NC(=O)/C(=C\C=C\c2ccccc2[N+](=O)[O-])C1=O	-52%	24*	-7%	·	31
O=C(Nc1cc(C(=O)N2CCN(c3ccccc3O)CC2)ccc1Cl)c1cccs1	-20%	·	?	·	·
O=C(Nc1ccc2c(c1)OCCO2)C(=S)NCc1ccccc1	-21%	49*	?	·	82*
C/C(N)=C(/C#N)C(=O)CSc1nnc(NC(C)C)s1	-23%	30*	-12%	6%	58*
O=C(c1ccc2oc(CCCc3ccccc3)nc2c1)N1CCCC(CCCO)C1 (stereo unspecified)	195%	30*	-6%	-41%	47*
Cc1cccc(-c2nsc(SCC(=O)Nc3ccc4c(c3)OCO4)n2)c1	?	27*	-14%	2%	36*
COc1cccc(Cc2n[nH]c(=S)n2Cc2ccco2)c1	-34%	-1	5%	3%	10
COC(=O)c1ccc(NC(=O)c2c(NCc3ccc(C)o3)sc3c2CCCC3)cc1	·	·	9%	·	·
O=C(N/N=C/c1ccc(O)c(O)c1)N/N=C/c1ccc(O)c(O)c1	-27%	13	4%	2%	47
Cc1ccc2cc(CCNC(=O)c3ccco3)c(=O)[nH]c2c1C	-10%	61*	-22%	-43%	+
c1cncc(-c2nc(NCC3CCCO3)c3ccccc3n2)c1 (stereo unspecified)	-14%	-5	-9%	1%	-17
SMILES	AmpC no deterg	CHX counter	AmpC detergent	NS1 inh	Shiga toxin inh
CN(C)/C=C1\SC(=S)N(c2ccc(F)cc2)C1=O	13%	33*	1%	-3%	32
CCc1cccc(C)c1NC(=O)c1cnn(-c2ccc(F)cc2)c1-n1cccc1	·	·	-1%	·	·
Cc1cccc2nc(CSc3nc4ccccc4[nH]3)cn12	-14%	13	2%	-7%	24
CC(C)(C)NC(=O)N1CCN(c2nc(-c3ccccc3)ns2)CC1	26%	35*	3%	-8%	108*
CCN(CC(=O)Nc1ccc(NC(C)=O)cc1)C(=O)c1ccccc1SCC(=O)N1CCCC1	-1%	·	-2%	·	·
CCOC(=O)CCc1c(C(=O)OCC)[nH]c(CC)c1C(=O)OCc1ccccc1	32%	-1	7%	-1%	-13
CC(=O)Nc1nc(C)c(-c2csc(Nc3ccccn3)n2)s1	11%	37*	6%	3%	90*
CCc1c(C)nc2cc(-c3cccc(Br)c3)[nH]n2c1=O	-46%	38*	-5%	?	80*
Fc1ccc(CNC(=S)Nc2cccc(C(F)(F)F)c2)cc1	-43%	13*	-8%	-42%	18
COc1ccc(-n2nc(C(=O)NCC(=O)N3CCN(c4ccccc4OC)CC3)c3ccccc3c2=O)cc1OC	115%	3	3%	-1%	-7
C=CCOc1ccc(CNCc2cccnc2)cc1OCC	-14%	2	-5%	15%	-6
Cc1csc(CN(C)C(=O)CC2C(=O)NCCN2Cc2ccc(Cl)c(F)c2)n1 (stereo unspecified)	81%	5	-4%	23%	33
CCN1CCN(Cc2nc3c(c(=O)[nH]c(=O)n3C)n2Cc2ccccc2Cl)CC1	-21%	-4	?	1%	12
NC1=NC(=Nc2ccc(S(N)(=O)=O)cc2)c2ccccc21	-1%	-2	-14%	-2%	14
Cc1cc(C)n(C(=O)COc2ccc([N+](=O)[O-])cc2)n1	-16%	0	-14%	10%	9
CCOC(=O)c1nc(Nc2ccc(OC)cc2)c2ccccc2n1	-12%	24*	4%	-6%	47*
N#Cc1cnn2cc(-c3ncc(C(F)(F)F)cc3Cl)cnc12	0%	29*	6%	-1%	24
CCOC(=O)c1ccc(OCC(=O)c2ccc(O)cc2O)cc1	-55%	18*	-12%	-55%	50*
Cn1ccnc1SCc1cc(=O)[nH]c2ccccc12	-8%	17*	?	-8%	19
C=CCNC(=S)NC(=O)c1ccc(C)c(Br)c1	-16%[2.29 µM]	38*	2%	-35%	100*
Cc1nc(N)sc1-c1csc(Nc2ccccc2)n1	-18%	25*	-12%	16%	52*
N[C@@H](Cc1nn[nH]n1)C(=O)O	·	·	·	-3%	·
COc1ccc(C(=O)NC(=S)SCC(=O)O)cc1	-16%	15*	-3%	-8%	26*
CCOC(=O)c1sc(NC(=O)c2cc3ccccc3o2)nc1C	-18%	40*	-2%	·	61*
CCC(C)/C(C)=N/NC(=O)c1ccc(COc2ccc(Cl)c(C)c2)cc1 (stereo unspecified)	-22%	38*	4%	?	33
SMILES	AmpC no deterg	CHX counter	AmpC detergent	NS1 inh	Shiga toxin inh
O=C(Nc1nc2ccccc2[nH]1)C1CC(=O)N(c2ccc3c(c2)OCCO3)C1 (stereo unspecified)	-17%	28*	-15%	-2%	42
CCCc1cc(C(=O)Nc2cc(Cl)ccc2O)no1	-24%	31*	-11%	-41%	92*
Cc1occc1C(=O)N=Nc1c(O)n(C)c2ccccc12	-11%	36*	-12%	3%	58*
CCCCCCC1/C(=N\NC(=O)c2ccccc2)CCC1C(=O)OC (stereo unspecified)	-1%	35*	-15%	-6%	80*
Cc1nc(NC(=O)C2CC2)sc1C(=O)Nc1ccccc1	-15%	-1	?	9%	22
Cc1ccc(C(C(=O)NC2CCCCC2)N(C(=O)CCCC(=O)Nc2ccccn2)c2ccc3c(c2)OCCO3)cc1 (stereo unspecified)	56%	11*	4%	-9%	24
CCCCNc1nc2ccccc2c2nc(-c3ccccc3)nn12	·	·	23%	·	·
CCOc1ccc(-c2cc(C(=O)NCC3CCCO3)c3ccccc3n2)cc1 (stereo unspecified)	45%	24*	0%	5%	65*
COc1cc(/C=N/NC(=O)CCOc2ccccc2C)cc(Br)c1O	22µM*	-2	1%	·	1
